# From PubChem BioAssay (NCATS)
# Values without a mark were called inactive. Results filed as inconclusive are left out. Activity calls are given as the source filed them. Unless noted, calls follow the shape of the dose curve; as a rule, active = well fitted curve in the direction sought with a large enough effect; inconclusive = small, poorly fitted or top-dose-only effect, or another doubt; inactive = no such curve, though single readings can be large; an effect the other way counts as inactive or inconclusive.
# Tests used:
# [1] = molecular target: Lysosomal acid glucosylceramidase (Homo sapiens) (UniProt P04062); assay: Glucocerebrosidase-p2 (AID 348; in the data active = potency below about 10 µM; also: potency is read from the fitted curve at half-maximal effect); conditions: purified GBA, blue fluorogenic substrate, 40 min
# Summary of the method: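 Normal human glucocerebrosidase (0.2 nM) with blue fluorogenic substrate (80 uM final) in citrate/phosphate pH 5.9 with 10mM sodium taurocholate, 0.01% tween-20; 40 min RT, NaOH/glycine stop; fluorescence Ex 365/Em 440; AC50 from a titration from 0.6 nM upwards.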
# [2] = molecular target: Cytochrome P450 3A4 (Homo sapiens) (UniProt P08684); assay: qHTS Assay for Inhibitors and Substrates of Cytochrome P450 3A4 (AID 884); conditions: recombinant CYP3A4, Luciferin-PPXE luminescence; series mostly up to 57.1 µM; also: nearly all actives have a fitted effect of over 50% in size; also: potency is read from the fitted curve at half-maximal effect
# Summary of the method: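 Luminescent readout of luciferin produced by CYP3A4 (20 nM) dealkylation of Luciferin-PPXE, 25 uM (its KM). NADPH-driven reaction ran 60 min at RT after 10 min compound preincubation; data scaled to 57 uM ketoconazole as 100% inhibition.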
# [3] = qHTS Assay for Identification of Small Molecule Agonists for Hypoxia Response Element Signaling Pathway (AID 914; active = well fitted activation curve with a large enough effect in the signal ratio, with a control signal flat, not every such curve was filed as active; the % refers to the signal ratio; also: potency is read from the fitted curve at half-maximal effect; as to activation: % of control where 0% means no effect); conditions: ME-180 (cervical carcinoma) HRE-bla reporter, beta-lactamase ratio, CoCl2, 17 h; activation: stronger effect = higher value
# Summary of the method: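 HRE-bla ME-180 cells with beta-lactamase reporter under hypoxia response element, compounds with EC50 CoCl2 for 17 hours at 37 C. CCF4 substrate, 460nm/530nm emission ratio gave %Activity; AC50 from titration series.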
# [4] = molecular target: ATP-dependent 6-phosphofructokinase (Trypanosoma brucei brucei) (UniProt O15648); assay: qHTS Assay to Find Inhibitors of T. brucei phosphofructokinase: hit validation (AID 492961);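 also: luminescence reports ADP formed as PFK phosphorylates fructose-6-phosphate with ATP; % is scaled to controls: 0 for no effect and ±100 for the full control effect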; conditions: T. brucei PFK, ADP-Glo luminescence; series mostly up to 51.4 µM
# Summary of the method: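 Percent activity derived from corrected luminescence, normalized between 0x and 1x enzyme controls, then fitted to concentration-response curves. Conditions: 1.25 nM PFK, 0.1 mM ATP, 0.5 mM F6P, 45 min RT.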
# [5] = qHTS profiling for inhibitors of Plasmodium falciparum proliferation (AID 504749); also: nearly all actives have a fitted effect of over 60% in size; also: potency is read from the fitted curve at half-maximal effect;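 as to activity, negative = inhibition: 0% = DMSO vehicle and full inhibition = artemisinin control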; conditions: P. falciparum in erythrocytes, SYBR Green DNA, 72 h, at 28.7 µM (top of the series)
# Summary of the method: (§1)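 Fluorescence of SYBR Green-bound parasite DNA, read at 485/535 nm, served as the growth measure. Infected erythrocytes were cultured with compound 72 h; artemisinin (0.29 uM) and DMSO wells defined the normalization range.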
# AS120 = assay: as above; conditions: P. falciparum in erythrocytes, SYBR Green DNA, 72 h; series mostly up to 28.7 µM
# Summary of the method: as §1
# ATS189 = assay: as above; conditions: P. falciparum in erythrocytes, SYBR Green DNA, 72 h; series mostly up to 28.7 µM
# Summary of the method: as §1
# CP185 = assay: as above; conditions: P. falciparum in erythrocytes, SYBR Green DNA, 72 h; series mostly up to 28.7 µM
# Summary of the method: as §1
# CP191 = assay: as above; conditions: P. falciparum in erythrocytes, SYBR Green DNA, 72 h; series mostly up to 28.7 µM
# Summary of the method: as §1
# CP192 = assay: as above; conditions: P. falciparum in erythrocytes, SYBR Green DNA, 72 h; series mostly up to 28.7 µM
# Summary of the method: as §1
# CP201 = assay: as above; conditions: P. falciparum in erythrocytes, SYBR Green DNA, 72 h; series mostly up to 28.7 µM
# Summary of the method: as §1
# CP237 = assay: as above; conditions: P. falciparum in erythrocytes, SYBR Green DNA, 72 h; series mostly up to 28.7 µM
# Summary of the method: as §1
# CP247 = assay: as above; conditions: P. falciparum in erythrocytes, SYBR Green DNA, 72 h; series mostly up to 28.7 µM
# Summary of the method: as §1
# DIV30 = assay: as above; conditions: P. falciparum in erythrocytes, SYBR Green DNA, 72 h; series mostly up to 28.7 µM
# Summary of the method: as §1
# HB3 = assay: as above; conditions: P. falciparum in erythrocytes, SYBR Green DNA, 72 h; series mostly up to 28.7 µM
# Summary of the method: as §1
# P94_40 = assay: as above; conditions: P. falciparum in erythrocytes, SYBR Green DNA, 72 h; series mostly up to 28.7 µM
# Summary of the method: as §1
# PC49 = assay: as above; conditions: P. falciparum in erythrocytes, SYBR Green DNA, 72 h; series mostly up to 28.7 µM
# Summary of the method: as §1
# TAB113 = assay: as above; conditions: P. falciparum in erythrocytes, SYBR Green DNA, 72 h; series mostly up to 28.7 µM
# Summary of the method: as §1
# W2 = assay: as above; conditions: P. falciparum in erythrocytes, SYBR Green DNA, 72 h; series mostly up to 28.7 µM
# Summary of the method: as §1
# Chain of Cytochrome P450 3A4 (Homo sapiens) (P08684 whole entry, looked up): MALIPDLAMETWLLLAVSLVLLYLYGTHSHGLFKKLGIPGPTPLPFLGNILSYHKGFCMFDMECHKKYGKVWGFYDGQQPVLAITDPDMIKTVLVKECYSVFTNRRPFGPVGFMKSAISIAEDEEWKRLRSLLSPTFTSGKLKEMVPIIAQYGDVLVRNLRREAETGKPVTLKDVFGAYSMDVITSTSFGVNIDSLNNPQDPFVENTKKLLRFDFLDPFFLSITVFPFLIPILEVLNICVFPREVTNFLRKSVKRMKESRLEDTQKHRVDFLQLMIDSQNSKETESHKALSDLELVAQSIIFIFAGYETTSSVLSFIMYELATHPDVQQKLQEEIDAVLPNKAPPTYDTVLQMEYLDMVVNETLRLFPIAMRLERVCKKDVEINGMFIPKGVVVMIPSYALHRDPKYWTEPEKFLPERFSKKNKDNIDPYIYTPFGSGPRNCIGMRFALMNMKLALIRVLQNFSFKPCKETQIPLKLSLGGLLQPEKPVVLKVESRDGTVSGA
# Chain of Lysosomal acid glucosylceramidase (Homo sapiens) (P04062 whole entry, looked up): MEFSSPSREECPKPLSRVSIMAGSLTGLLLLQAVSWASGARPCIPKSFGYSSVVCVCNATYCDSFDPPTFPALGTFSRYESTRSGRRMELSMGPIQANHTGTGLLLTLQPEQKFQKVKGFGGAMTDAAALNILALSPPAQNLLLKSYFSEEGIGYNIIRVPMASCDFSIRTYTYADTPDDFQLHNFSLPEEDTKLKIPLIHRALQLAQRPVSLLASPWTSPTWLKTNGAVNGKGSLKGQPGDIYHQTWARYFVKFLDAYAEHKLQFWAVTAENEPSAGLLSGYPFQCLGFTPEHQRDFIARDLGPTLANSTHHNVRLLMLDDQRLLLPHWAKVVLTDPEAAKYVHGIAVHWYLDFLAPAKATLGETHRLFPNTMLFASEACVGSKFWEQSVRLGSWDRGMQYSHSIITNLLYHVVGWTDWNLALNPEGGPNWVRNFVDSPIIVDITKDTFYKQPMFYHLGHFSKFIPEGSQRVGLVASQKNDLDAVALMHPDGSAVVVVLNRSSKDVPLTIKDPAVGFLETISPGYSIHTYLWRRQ
# Chain of ATP-dependent 6-phosphofructokinase (Trypanosoma brucei brucei) (O15648 whole entry, looked up): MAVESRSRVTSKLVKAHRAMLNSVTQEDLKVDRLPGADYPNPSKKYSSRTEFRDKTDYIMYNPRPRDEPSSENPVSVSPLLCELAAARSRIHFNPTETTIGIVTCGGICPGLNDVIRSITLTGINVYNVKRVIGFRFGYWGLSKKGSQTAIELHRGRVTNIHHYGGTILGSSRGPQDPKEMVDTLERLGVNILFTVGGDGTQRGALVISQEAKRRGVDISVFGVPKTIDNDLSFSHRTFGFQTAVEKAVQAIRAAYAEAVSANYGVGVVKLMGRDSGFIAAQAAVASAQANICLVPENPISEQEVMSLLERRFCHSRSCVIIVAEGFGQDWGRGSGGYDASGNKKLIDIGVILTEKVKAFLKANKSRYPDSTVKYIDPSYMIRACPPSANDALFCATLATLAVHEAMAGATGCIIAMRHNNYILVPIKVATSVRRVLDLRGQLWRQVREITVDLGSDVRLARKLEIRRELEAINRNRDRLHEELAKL
structure (smiles),measurement,setting,value
CCNc1ncc2nc(CCc3ccccc3)c(=O)n(-c3ccc(OC)cc3)c2n1,Potency,[1],> 11.4 µM
same,Potency,[2],6.31 µM (active)
same,activation,[3],-1.93%
COc1cccc(Nc2ncc3nc(CCc4ccccc4)c(=O)n(C[C@H]4CCCO4)c3n2)c1,Potency,[1],> 11.4 µM
Nc1ccc(N=Nc2ccc(-c3ccc(O)cc3)cc2)c2ccc(S(=O)(=O)O)cc12,Potency,[1],> 11.4 µM
O=[N+]([O-])c1ccc(S(=O)(=O)Cc2ccccc2)c([N+](=O)[O-])c1,Potency,[1],> 11.4 µM
OC[C@H](S)CS,Potency,[1],> 11.4 µM
same,outcome,[4],inactive
same,"activity, negative = inhibition",[5]; parasite line A,-3.06%
same,Potency,AS120,inactive
same,Potency,ATS189,inactive
same,Potency,CP185,inactive
same,Potency,CP191,inactive
same,Potency,CP192,inactive
same,Potency,CP201,inactive
same,Potency,CP237,2.24 µM (active)
same,Potency,CP247,inactive
same,Potency,DIV30,inactive
same,Potency,HB3,2 µM (active)
same,Potency,P94_40,inactive
same,Potency,PC49,inactive
same,Potency,TAB113,inactive
same,Potency,W2,2.39 µM (active)
N#CCCn1c(=O)c(-c2cccs2)nc2cnc(Oc3cccc(Cl)c3)nc21,Potency,[1],> 11.4 µM
same,Potency,[3],1.58 µM (active)
O=c1c(-c2ccccc2)nc2cnc(N3CCNCC3)nc2n1Cc1ccc(F)cc1,Potency,[1],> 11.4 µM
same,Potency,[2],3.16 µM (active)
same,Potency,[3],3.16 µM (active)
OCCN[C@@H]1c2cc(Cl)ccc2-c2c(Cl)cc(Cl)cc21,Potency,[1],> 11.4 µM
NS(=O)(=O)c1ccc(N=Nc2cc3ccccc3c(C(=O)O)c2O)cc1,Potency,[1],> 11.4 µM
Cc1noc(C)c1C(=O)N1CCC[C@@]2(CCN(c3cccc(-c4ccccc4)c3)C2)C1,Potency,[1],> 11.4 µM
O=C1C=C(N2CCN(c3ccccn3)CC2)C(=O)c2c(O)ccc(O)c21,Potency,[1],> 11.4 µM
COc1cc(N=Nc2cccc(S(N)(=O)=O)c2)c2ccccc2c1N,Potency,[1],> 11.4 µM
CC(C)[C@@H]1NC(=O)[C@H](CCCCN)NC(=O)[C@H](Cc2c[nH]c3ccccc23)NC(=O)[C@H](Cc2ccc(O)cc2)NC(=O)[C@H](C)N(C)C(=O)[C@H](Cc2ccccc2)NC1=O,Potency,[2],3.98 µM (active)
COc1cc2c(cc1OC)[C@H](c1ccccc1)CN(C)CC2,Potency,[2],inactive
C[N+]1(C)[C@@H]2CC(OC(=O)[C@@H](CO)c3ccccc3)C[C@@H]1[C@H]1O[C@H]12 (stereo not given in full),Potency,[1],> 11.4 µM
same,outcome,[4],inactive
same,"activity, negative = inhibition",[5]; parasite line A,5.68%
same,"activity, negative = inhibition",[5]; parasite line B,-7.21%
same,Potency,AS120,inactive
same,Potency,ATS189,inactive
same,Potency,CP185,inactive
same,Potency,CP191,inactive
same,Potency,CP192,inactive
same,Potency,CP201,inactive
same,Potency,CP237,inactive
same,Potency,CP247,inactive
same,Potency,DIV30,inactive
same,Potency,HB3,inactive
same,Potency,P94_40,inactive
same,Potency,PC49,inactive
same,Potency,TAB113,inactive
same,Potency,W2,inactive
CC(C)(C)c1ccc([C@@H](O)CCCN2CCC(C(O)(c3ccccc3)c3ccccc3)CC2)cc1,activation,[3],18.6%
N=c1ccn2c(n1)O[C@@H]1[C@@H](O)[C@H](CO)O[C@H]12,Potency,[2],inactive
O=[N+]([O-])c1ccc(S(=O)(=O)Cc2ccccc2)c2nonc12,Potency,[1],> 11.4 µM
Nc1ncnc2c1ncn2[C@@H]1CCCO1,activation,[3],-13.1%
N#CCCn1c(=O)c(-c2ccccc2)nc2cnc(N3CCNCC3)nc21,Potency,[1],> 11.4 µM
same,Potency,[3],3.16 µM (active)
COc1ncc2nc(-c3cc(F)cc(F)c3)c(=O)n(CCc3ccccc3)c2n1,Potency,[1],> 11.4 µM
